Source: PubChem (several laboratories)
Most compounds without a hit are left out; they make up all but 2.7% or so of the library.
PREPL inh – PREPL enzyme inhibitors, primary screen, biochemical, fluorescence polarization | Prolyl endopeptidase-like (Homo sapiens), Q4J6C6 | recombinant PREPL, fluorescence polarization activity-based probe | inhibition, % at 5.96 µM | hit rate 0.68% among 320,000; in the data active means inhibition above about 43%;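 further: 0% = enzyme with DMSO and 100% = wells lacking enzyme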
Target sequence (Q4J6C6 whole entry, looked up): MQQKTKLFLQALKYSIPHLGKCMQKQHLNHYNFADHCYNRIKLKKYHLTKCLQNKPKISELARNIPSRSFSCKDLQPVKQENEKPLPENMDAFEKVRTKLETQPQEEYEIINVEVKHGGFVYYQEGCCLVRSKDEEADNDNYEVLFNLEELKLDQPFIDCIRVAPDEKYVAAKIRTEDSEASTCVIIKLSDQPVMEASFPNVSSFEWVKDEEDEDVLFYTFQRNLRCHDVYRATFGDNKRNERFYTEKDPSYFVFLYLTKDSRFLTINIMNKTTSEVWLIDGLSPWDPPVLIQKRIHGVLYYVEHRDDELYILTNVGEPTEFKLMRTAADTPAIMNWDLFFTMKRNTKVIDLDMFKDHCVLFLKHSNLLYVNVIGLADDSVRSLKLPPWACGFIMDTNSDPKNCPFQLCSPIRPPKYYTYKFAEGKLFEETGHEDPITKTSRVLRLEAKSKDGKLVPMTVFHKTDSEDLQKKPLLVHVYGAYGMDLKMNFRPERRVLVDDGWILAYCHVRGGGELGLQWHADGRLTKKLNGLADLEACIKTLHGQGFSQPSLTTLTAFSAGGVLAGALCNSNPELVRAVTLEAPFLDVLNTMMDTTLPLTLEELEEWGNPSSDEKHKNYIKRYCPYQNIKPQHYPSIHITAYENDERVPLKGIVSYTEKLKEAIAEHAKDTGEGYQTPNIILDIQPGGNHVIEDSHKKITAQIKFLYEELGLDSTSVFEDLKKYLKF
TMEM16A inh – TMEM16A chloride channel inhibitors, primary screen, cell-based, HTS | Anoctamin-1 (Mus musculus), Q8BHY3 | HEK293 TMEM16A/YFP iodide influx fluorescence, ionomycin | normalized B-score (activity score, 25-100; higher = stronger inhibition) at 10 µM | hit rate 1.2% among 310,000;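 active means ratio plate-corrected score three or more library SD toward inhibition, starting fluorescence score within five deviations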;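 further: score derived from kinetic fluorescence span divided by baseline fluorescence per well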
PP5 primary – PP5 phosphatase inhibitors, primary screen, biochemical, fluorescence; Serine/threonine-protein phosphatase 5 (Homo sapiens), P53041; purified PP5c, OMFP substrate fluorescence; inhibition, % at 6.7 µM; hit rate 0.18% among 320,000;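 active means inhibition above the campaign's mean inhibition across all tested compounds plus 3 SD, cut at about 9.5% in these data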;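 further: 0% = DMSO only and 100% = 100 µM cantharidin control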
PP1 counter – PP1-alpha phosphatase inhibitors, primary screen, counter-screen for PP5 inhibitor project, biochemical, fluorescence, OMFP substrate, single point; Serine/threonine-protein phosphatase PP1-alpha catalytic subunit (Homo sapiens), P62136; purified PP1alpha; inhibition, % at 6.7 µM; hit rate 0.9% among 320,000; AID 2235, 2010;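 active means inhibition above the mean inhibition of all tested compounds plus 3 SD, computed separately for each screening campaign, cut at about 15% in these data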
TMEM16A act – TMEM16A chloride channel activators or potentiators, primary screen, cell-based, HTS. Anoctamin-1 (Mus musculus), Q8BHY3. HEK293 TMEM16A/YFP-H148Q/I152L, iodide quench fluorescence; stronger effect = lower value. B-score at 10 µM. hit rate 0.3% among 340,000. AID 623877, 2012;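 active means fluorescence-ratio B-score plate-corrected deviation score at least 3 library SD below zero, with starting fluorescence score within 5 deviations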;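 further: channel opened by trigger with iodide after compound preincubation; score built on the fluorescence ratio of max minus min over baseline; more negative score means more quench and so TMEM16A activation or potentiation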
DNA FID counter – compounds displacing fluorescent DNA intercalator, primary screen, artefact control for HCV NS3 helicase inhibitor project, biochemical, FID fluorescence. inhibition, % at 7.9 µM. hit rate 0.17% among 290,000. AID 1845, 2009. DNA fluorescent intercalator displacement; in the data active means inhibition above about 37%;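 further: 0% = vehicle and 100% = reference compound; higher means more ethidium bromide displaced from hairpin DNA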
Starred values were filed as active, the others as inactive; i = inactive; . = not tested or not shown.

SMILES	PREPL inh	TMEM16A inh	PP5 primary	PP1 counter	TMEM16A act	DNA FID counter
CCOC(=O)c1[nH]c2ccc(Br)cc2c1NC(=O)CCN1CCCC(C)(C)C1	-15.5	i	1.3	-3.8	i	10.4
CC(=O)c1ccc(N2CCN(C(=O)c3cc4c(s3)CCCC4)CC2)cc1	42.3	i	2.8	1.6	-37.1*	-35.8
Cc1ccc2nc(-c3cccc(-c4cccc(Cl)c4)c3)c(NCc3ccccc3)n2c1	34.1	i	5.4	15.8*	i	.
CC(CC(=O)N1CCN(S(=O)(=O)c2ccc(Cl)cc2)CC1)n1cncn1 (stereo unspecified)	-6.2	i	0.9	2.9	i	-13.7
Cc1nn(CC(=O)NCCCN2CCC(N3CCCCC3)CC2)c(=O)c2cc(-c3ccccc3)nn12	19.9	i	3.0	-2.7	i	38.4*
Nc1c(SCCC(=O)O)ccc2c1C(=O)c1ccccc1C2=O	-16.4	i	5.0	11.6	-5.32*	-33.3
COc1ccc(-c2ccc3c(c2)S(=O)(=O)c2cccc(C(=O)NCc4cccc(OC(F)(F)F)c4)c2C3=O)cc1OC	-1.8	.	.	.	-4.63*	.
COC(=O)Cc1cc(=O)[nH]c(/N=C(\N)Nc2ccc(C(C)C)cc2)n1	9.1	i	-2.8	-3.2	i	-36.5
Cc1ccccc1C(=O)N1CCC(C(=O)Nc2nc3ccc(F)cc3s2)CC1	25.7	25*	-1.7	-4.0	i	.
Cc1cc2nc3c(=O)[nH]c(=S)[nH]c3nc2cc1NC(=O)C(F)(F)F	23.0	i	-2.2	1.1	-5.15*	-0.8
O=C(C1CC1)N1CCC(c2nc(-c3ccc(S(=O)(=O)NCC4CCCO4)cc3)no2)CC1 (stereo unspecified)	8.2	i	1.8	-3.5	i	-36.0
O=C(C1CCCN1S(=O)(=O)c1cccc2nsnc12)N1CCCCC1 (stereo unspecified)	22.1	25*	-0.6	-4.2	i	-3.5
O=C(CN1N=C(c2ccc(Cl)cc2)CCC1=O)NCc1cccnc1	-4.3	i	-1.6	1.6	i	-3.9
CC1=C(C(=O)Nc2cc(C(=O)N3CCN(c4cccc(C)c4C)CC3)ccc2C)SCCO1	27.6	i	3.5	2.6	-7.06*	-60.7
O=C(OCn1nnc2ccccc2c1=O)c1cc(-c2ccccc2)nc2ccccc12	-2.3	i	0.1	2.7	i	-2.9
CCC(C)[C@H]1CNCCN1CCc1cccc2ccccc12 (stereo partly specified)	24.8	100*	1.5	-1.3	i	.
Cc1ccccc1-c1nnc(NC(=O)CSc2nc3ccccc3s2)s1	-17.0	i	2.8	17.3*	i	-6.7
CCOC(=O)c1ccc(NC(=S)N(CCCN2CCN(CC)CC2)Cc2cccs2)cc1	-5.3	i	0.9	-2.5	i	14.0
O=C(Nc1ccccc1)c1ccc(NCc2cccnc2)c(S(=O)(=O)N2CCOCC2)c1	4.5	i	2.3	2.9	-6.81*	-24.8
CC1(C)CC2CC(C)(CN2S(=O)(=O)c2ccc(C(=O)Nc3cc(S(=O)(=O)N4CCOCC4)ccc3Cl)cc2)C1 (stereo unspecified)	-6.4	i	1.3	6.0	-11.8*	-20.6
Cc1oc(-c2ccc(F)cc2)cc1-c1nn2c(-c3ccoc3C)nnc2s1	8.1	i	2.7	15.4*	i	.
COc1cccc(CN2CCNC(=O)C2CC(=O)N(Cc2cnn(C)c2)C(C)C)c1 (stereo unspecified)	10.4	i	2.1	1.4	-7.55*	-15.1
O=[N+]([O-])c1ccc(C=NN2CCCCCC2)cc1	.	.	.	.	i	.
CSc1nnc(N2C(=O)C(O)=C(C(=O)c3ccco3)C2c2ccccc2)s1 (stereo unspecified)	-4.0	i	-0.8	2.8	-6.56*	-27.5
O=C(N/N=C/c1ccc(-c2ccc(Br)cc2)o1)c1ccc2c(c1)OCO2	-2.0	i	4.7	15.6*	i	-1.1
O=[N+]([O-])c1ccccc1S(=O)(=O)NCCC1=CCCCC1	-4.2	25*	4.2	1.6	i	-2.9
COc1cccc([C@@H]2CC=C(C(=O)O)[C@H](c3cccc(Cl)c3)N2S(=O)(=O)c2ccc(C)cc2)c1	-0.6	i	1.1	-1.4	i	.
